Only some compounds are listed: those with a hit (about 21% of all), similar ones and a draw of the others.
Pf growth 96h: Primary qHTS for delayed death inhibitors of the malarial parasite plastid, 96 hour incubation; 320,000 tested, 6.9% active; Potency, µM (series often up to 28.7 µM), inactives show at the top dose activity change, negative = inhibition, hits mostly inhibitors; P. falciparum luciferase reporter growth, 96 h; also: potency is read from the fitted curve at half-maximal effect; % is scaled to controls: 0 for no effect and ±100 for the full control effect
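Delayed-death screen, second-generation endpoint: infected erythrocytes, 2% hematocrit, 0.05% parasitemia final; 96 hours at 37 C, 5% CO2; luciferase detection reagent; luminescence decrease equals reduced growth.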
AMA1 RON2 block: qHTS for Inhibitors of AMA1-RON; Towards Development of Antimalarial Drug Lead: Primary Screen; Plasmodium falciparum AMA1 (3D7) - RON2 peptide interaction; 360,000 tested, 0.2% active; Potency, µM (highest dose often 58.2 µM), for inactives: at the highest dose activity change, negative = inhibition, most hits filed as inhibitors; AlphaScreen AMA1-biotinylated RON2 peptide binding; AID 720542, 2013;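 also: potency is read from the fitted curve at half-maximal effect; 0% = vehicle wells and -100% = peptide control; nearly all actives have a fitted effect of over 45% in size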
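AMA1 (3D7) with his tag at 25 nM final met compounds first, then biotinylated RON2 peptide at 25 nM; detection used donor plus acceptor beads, 10 µg/mL apiece, read by AlphaScreen after 30 min at room temperature.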
CHX counter: Cycloheximide Counterscreen for Small Molecule Inhibitors of Shiga Toxin; cell reporter, cycloheximide protein synthesis inhibition counterscreen; max response, %; 300,000 tested, 12% active; in the data active = max response mostly above about 13%, no sharp cut-off; inactive = mostly below about 14%; also: read at 38.3 µM for the half of the compounds with a filed dose; 0% is about no effect
Pf growth 48h: Primary qHTS for delayed death inhibitors of the malarial parasite plastid, 48 hour incubation | P. falciparum luciferase growth in erythrocytes, 48 h | Potency, µM (series often up to 28.7 µM), for the others: at the highest dose activity change, negative = inhibition, hits mostly inhibitors | AID 504832, 2011 | 310,000 tested, 5.9% active; also: potency is read from the fitted curve at half-maximal effect; % is scaled to controls: 0 for no effect and ±100 for the full control effect
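Here the parasites carry a stable luciferase gene and grow inside erythrocytes in Albumax-based RPMI medium with compound for one erythrocytic cycle. Activity is scored as loss of luminescent signal.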
Shiga toxin inh: A qHTS for Small Molecule Inhibitors of Shiga Toxin | Vero cells, Shiga toxin protein synthesis inhibition reporter | inhibition, % at 38.7 µM | 290,000 tested, 9.2% active | AID 2315, 2010; in the data active = inhibition mostly above about 28%, no sharp cut-off; inactive = mostly below about 43%; also: 0% is about no effect
HCV inh: qHTS Assay for Inhibitors of Hepatitis C Virus (HCV); Huh7.5.1 HCVcc-Cre infection, luciferase reporter, 44 h; Potency, µM (highest dose often 41.8 µM), for the others: at the top dose activity change, negative = inhibition, most hits filed as inhibitors; 340,000 tested, 3.4% active; also: potency is read from the fitted curve at half-maximal effect; % is scaled to controls: 0 for no effect and ±100 for the full control effect
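Infectious HCVcc-Cre (~0.5 moi) was added to cells just after compound, with cells seeded 4 h earlier at 1,000 per well. Luciferase activity after 44 h culture reported infection; substrate was incubated 15 min at room temperature before reading.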
Active calls of the source: *; i = inactive; ? = inconclusive; nt = not tested or not shown; [ ] = another dose, or the depositor's remark. Unless noted, calls follow the shape of the dose curve; as a rule, active = well fitted curve in the direction sought with a large enough effect; inconclusive = small, poorly fitted or top-dose-only effect, or another doubt; inactive = no such curve, though single readings can be large; an effect the other way counts as inactive or inconclusive.

SMILES	Pf growth 96h	AMA1 RON2 block	CHX counter	Pf growth 48h	Shiga toxin inh	HCV inh
COC(=O)c1ccc(NC(=S)NC(=O)c2c(Cl)cnn2C)cc1	?	11%	3	?	8	14%
CC(C)=CCCC(C)NC(=O)NC1CCCCC1 (stereo not drawn)	13%	0%	23*	9%	38	26%
O=C(CCc1c[nH]c2ccccc12)N[C@@H](Cc1c[nH]c2ccc(O)cc12)C(=O)O	4.7µM*	4%	1	3.7µM*	-2	11%
C[C@]12CCC(=O)C=C1C=C[C@@H]1[C@@H]2CC[C@@]2(C)[C@H]1CC[C@@]21CCC(=O)O1	-21%	7%	-3	-21%	-8	-5%
Cc1ccc(OCC(=O)Nc2ccc(N(C)C)cc2)cc1	22%[5.75 µM]	-16%	-2	16%	10	2%
CC1Cc2nc(SCC(=O)Nc3nccs3)n(Cc3ccccc3)c(=O)c2S1 (stereo not drawn)	1.5µM*	-3%	1	3.3µM*	-8	10%
Cc1cc(N2CCOCC2)nc(SCc2c(Cl)cccc2Cl)n1	265%	-1%	1	1%	-1	11µM*
CCOC(=O)CC(NC(=O)Cn1nnc(-c2ccccc2)n1)c1ccc(OC)cc1 (stereo not drawn)	-2%	10%	25*	-7%	13	-1%
COc1cccc(C(=O)CSc2nnnn2C)c1	9%	2%	-3	4%	19	12%
COc1ccccc1OCC(=O)NCC1CCCN(Cc2cnn(C)c2C)C1 (stereo not drawn)	-21%	-10%	2	6%	-29	34%
O=C(c1nnsc1S(=O)(=O)c1ccc(Cl)cc1)N1CCOCC1	?	7%	28*	-54%	45*	?
O=C(NNC(=O)c1ccccc1[N+](=O)[O-])c1cccs1	69%	-2%	14	39%	13	2%
CCCCN1C(=O)c2ccc(C(=O)NC3(C)CCS(=O)(=O)C3)cc2C1=O (stereo not drawn)	-15%	0%	nt	-9%	nt	15%
COc1c(C)cc(C(=O)C2CCCN(C(=O)c3ccc4[nH]ccc4c3)C2)cc1C (stereo not drawn)	?	0%	5	-4%	-1	-8%
Cc1ccc(S(=O)(=O)C[C@@H]2OC[C@H](C)N2S(=O)(=O)c2ccc(C)cc2)cc1	nt	-11%	nt	nt	nt	nt
CCn1c(=NC(=O)C2COc3ccccc3O2)sc2c(OC)ccc(OC)c21 (stereo not drawn)	-13%	-4%	-4	-22%	9	11µM*
COCC(C)N1CCC(n2nccc2NC(=O)CCCc2ccccc2)CC1 (stereo not drawn)	?	-7%	7	-4%	6	?
Cc1ccc(-n2nc3c(c2NC(=O)C(C)C)CS(=O)(=O)C3)c(C)c1	?	1%	8	0.015µM*	-7	12%
Cn1ncc2c(Nc3ccc(O)cc3)nc(Cl)nc21	82%	7%	1	48%	-17	-12%
COc1ccc(OC)c(NC(=O)C2(C)CCN2C(=O)C2(c3ccccc3)CCCC2)c1 (stereo not drawn)	nt	-23%	nt	nt	nt	nt
Cc1cc(Br)ccc1NC(=O)CSCc1c(C)noc1C	nt	-1%	nt	nt	nt	0%
CC(C)CC(=O)Nc1cccc(-c2nc3ccccc3[nH]2)c1	-3%	-2%	14*	86%	16	?
CCCc1c(-c2cccc(Br)c2)ncn1Cc1ccccc1OC	nt	-26%	nt	nt	nt	nt
Cc1ccccc1CN1CCN(C(=O)c2cccc3ccccc23)CC1	0%	25µM*	-2	12µM*	-17	-7%
[O-]c1c[n+](-c2ccccc2)no1	1%	3%	1	13%	6	1%
SMILES	Pf growth 96h	AMA1 RON2 block	CHX counter	Pf growth 48h	Shiga toxin inh	HCV inh
Fc1cccc(CSc2ccc3nnc(-c4ccccn4)n3n2)c1	1.9µM*	?	-7	?	-3	-21%
CCc1nc2ccc(C(=O)NCCCN(C)C)cn2c1N(CC)CCOC	nt	-4%	nt	nt	nt	nt
COc1ccc(C2/C(=C(/O)c3ccc(C)cc3)C(=O)C(=O)N2CCCN2CCOCC2)cc1 (stereo not drawn)	?	14%	-2	14%	nt	9%
Cc1cc(C)nc(NC(=O)c2ccc(Cl)cc2Cl)n1	18%	6%	-2	-13%	16	2%
Cc1ccc(OCc2cc(C(=O)N(C)Cc3cnc4ccccn34)no2)cc1C	?	-14%	20*	-25%	33	11µM*
CCOc1ncccc1C(=O)N1CCN(C(c2ccccc2)c2ccccc2)CC1	?	0%	8	?	-11	11µM*
CCOC(=O)[C@]12CCCC=C1N(Cc1ccc3c(c1)OCO3)C(=O)[C@H](CC(=O)N1CCCCC1)C2	nt	0%	nt	nt	nt	nt
O=C(COc1ccccc1)NCCSCc1ccccc1Cl	2%	7%	42*	-2%	48*	15%
CC(C)[C@H](NC(=O)c1ccco1)C(=O)OCC(=O)c1ccc(Br)s1	nt	4%	nt	nt	nt	-25%
CCN(CC)S(=O)(=O)c1ccc(NC(=O)Nc2cccc(C(F)(F)F)c2)cc1	nt	5%	-4	5.2µM*	-28	11µM*
Fc1ccccc1-c1nc2ncccc2o1	24%	0%	23*	42%	58*	11%
CCN(CC)S(=O)(=O)c1cccc(C(=O)N/N=C/c2ccccn2)c1	-4%	106%	33*	?	8	18%
CN(C)CCCN=c1cc(-c2ccccc2)oc2ccc(Cl)cc12	?	5%	14*	?	27	?
O=C(N/N=C/c1ccccn1)c1cc(-c2ccncc2)nc2ccccc12	?	-4%	-3	?	-4	32%
OCCNC(=S)c1ccccc1	69%	12%	1	17%	34	5%
COc1cc2c(cc1OC)-c1nnc(C)n1C(C)(C)C2	i	-2%	-5	1%	-17	6%
Cc1ccc(OC(C)C(=O)Nc2ccccc2C(=O)NCc2cccnc2)cc1C (stereo not drawn)	1%	6%	-4	?	-5	nt
Cc1ccc(C(=O)Oc2ccc(Cl)c3cccnc23)cc1[N+](=O)[O-]	?	-19%	10	13µM*	-3	-1%
O=S(=O)(c1ccc(F)cc1)N1CCN(c2nc(-c3ccc(F)cc3)cs2)CC1	?	2%	7	?	-8	-22%
COc1ccc(OCC(=O)N2CCN(S(=O)(=O)c3ccc4c(c3)OCCO4)CC2)cc1	nt	-1%	nt	nt	nt	nt
O=S(=O)(c1ccc2c(c1)OCCO2)C1CCN(S(=O)(=O)c2c(F)cccc2F)CC1	nt	nt	5	nt	24	nt

Source: PubChem (National Center for Advancing Translational Sciences (NCATS))
